Data: PubChem BioAssay (Tox21)
“And” between values parts separate entries of the source, which are not always exact repeats. Identical values can stand only once. Unmarked numbers belong to inactive results. Results filed as inconclusive are left out. Entries that show only a call come without a potency. The source made the active and inactive calls. The call rests on the fitted dose curve; in most records, active means well fitted curve in the direction sought with a large enough effect in the repeat runs; inconclusive means weak or mixed curves; inactive means no such curve, though single readings can be large; an effect the other way counts as inactive or inconclusive.

Assays:
[1] = Human pregnane X receptor (PXR) small molecule agonists, qHTS cell viability counter screen (AID 1346977); further: nearly all actives have a fitted effect of over 50% in size; further: potency means the concentration at half of the fitted maximal effect
Summary of the method: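 Tox21 qHTS format; PXR-Luc HepG2, 2,000/well, charcoal-stripped FBS 5%. Cpd exposure 24hr. Read: CellTiter-Fluor fluorescence, multiplexed with luciferase.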

[2] = Caspase-3/7 induction in HepG2 cells by small molecules, qHTS assay (AID 1346978); further: nearly all actives have a fitted effect of over 15% in size; further: potency means the concentration at half of the fitted maximal effect
Summary of the method: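 Wild-type HepG2 cells (2,000/well) were settled 5 h at 37 C, 5% CO2, then exposed to compounds in DMSO for 17 h. Caspase-3/7 activity was read by luminescence 30 min after adding Caspase-Glo 3/7 reagent at room temperature.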

[3] = Caspase-3/7 induction in CHO-K1 cells by small molecules, qHTS assay (AID 1346980); further: nearly all actives have a fitted effect of over 15% in size
Summary of the method: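 Wild-type cells were seeded at 1,500 per well and settled 5 hr at 37 C, 5% CO2, then exposed to DMSO-dissolved compounds for 17 hr. Caspase-Glo 3/7 reagent was added, and luminescence was read after 30min at room temperature.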

[4] = Caspase-3/7 induction in HepG2 cells by small molecules, qHTS cell viability counter screen (AID 1346981); further: nearly all actives have a fitted effect of over 30% in size; further: potency means the concentration at half of the fitted maximal effect
Summary of the method: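 Counter screen for cytotoxicity: HepG2 exposed 16 hr to compounds, then CellTiter-Fluor viability signal (fluorescence, 1 hr reagent incubation).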

[5] = target: Nuclear receptor subfamily 1 group I member 2 (Homo sapiens) (UniProt O75469); assay: Human pregnane X receptor (PXR) small molecule agonists, qHTS assay (AID 1346982); further: nearly all actives have a fitted effect of over 35% in size; further: potency means the concentration at half of the fitted maximal effect
Chain of Nuclear receptor subfamily 1 group I member 2 (Homo sapiens) (O75469 whole entry, looked up): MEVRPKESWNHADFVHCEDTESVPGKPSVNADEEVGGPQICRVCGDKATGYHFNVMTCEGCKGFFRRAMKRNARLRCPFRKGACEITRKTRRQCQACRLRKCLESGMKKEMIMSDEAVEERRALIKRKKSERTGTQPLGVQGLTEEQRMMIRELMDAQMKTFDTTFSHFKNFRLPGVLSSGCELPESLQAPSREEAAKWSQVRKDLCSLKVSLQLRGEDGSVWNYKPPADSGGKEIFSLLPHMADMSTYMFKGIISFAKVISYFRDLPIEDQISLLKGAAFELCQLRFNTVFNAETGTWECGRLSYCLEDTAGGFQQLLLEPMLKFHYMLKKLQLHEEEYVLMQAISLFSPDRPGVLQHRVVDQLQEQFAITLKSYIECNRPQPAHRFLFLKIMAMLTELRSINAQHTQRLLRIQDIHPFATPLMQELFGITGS
Summary of the method: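 Luminescence (ONE-Glo, 30 min RT) after 24 hr compound exposure of PXR-Luc HepG2 cells; cells rested 5 hr post-plating in 5% charcoal-stripped FBS medium.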

[6] = target: Cytochrome P450 2C19 (Homo sapiens) (UniProt P33261); assay: Cytochrome P450 Family 2 Subfamily C Member 19 (CYP2C19) small molecule antagonists: luciferase reporter qHTS assay (AID 1671197); further: nearly all actives have a fitted effect of over 65% in size; further: potency means the concentration at half of the fitted maximal effect
Chain of Cytochrome P450 2C19 (Homo sapiens) (P33261 whole entry, looked up): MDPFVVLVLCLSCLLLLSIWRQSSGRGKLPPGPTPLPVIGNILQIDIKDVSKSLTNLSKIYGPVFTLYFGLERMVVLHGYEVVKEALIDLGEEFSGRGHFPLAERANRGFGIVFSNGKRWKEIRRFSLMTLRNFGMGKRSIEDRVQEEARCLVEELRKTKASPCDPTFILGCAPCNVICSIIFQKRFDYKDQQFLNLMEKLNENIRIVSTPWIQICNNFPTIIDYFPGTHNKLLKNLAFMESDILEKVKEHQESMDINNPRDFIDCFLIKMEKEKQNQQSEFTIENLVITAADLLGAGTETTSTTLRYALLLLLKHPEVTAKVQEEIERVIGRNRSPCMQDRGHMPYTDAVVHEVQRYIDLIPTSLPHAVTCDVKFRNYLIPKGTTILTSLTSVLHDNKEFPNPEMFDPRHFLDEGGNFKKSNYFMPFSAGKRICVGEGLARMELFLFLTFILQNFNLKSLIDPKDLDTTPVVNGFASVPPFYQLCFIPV
Summary of the method: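 Compounds were tested on CYP2C19 activity via proluciferin conversion to luciferin. The 37C, 1 h reaction followed NADPH addition; detection reagent stopped it.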

[7] = target: Cytochrome P450 2C9 (Homo sapiens) (UniProt P11712); assay: Cytochrome P450 Family 2 Subfamily C Member 9 (CYP2C9) small molecule antagonists: luciferase reporter qHTS assay (AID 1671198); further: nearly all actives have a fitted effect of over 50% in size; further: potency means the concentration at half of the fitted maximal effect
Chain of Cytochrome P450 2C9 (Homo sapiens) (P11712 whole entry, looked up): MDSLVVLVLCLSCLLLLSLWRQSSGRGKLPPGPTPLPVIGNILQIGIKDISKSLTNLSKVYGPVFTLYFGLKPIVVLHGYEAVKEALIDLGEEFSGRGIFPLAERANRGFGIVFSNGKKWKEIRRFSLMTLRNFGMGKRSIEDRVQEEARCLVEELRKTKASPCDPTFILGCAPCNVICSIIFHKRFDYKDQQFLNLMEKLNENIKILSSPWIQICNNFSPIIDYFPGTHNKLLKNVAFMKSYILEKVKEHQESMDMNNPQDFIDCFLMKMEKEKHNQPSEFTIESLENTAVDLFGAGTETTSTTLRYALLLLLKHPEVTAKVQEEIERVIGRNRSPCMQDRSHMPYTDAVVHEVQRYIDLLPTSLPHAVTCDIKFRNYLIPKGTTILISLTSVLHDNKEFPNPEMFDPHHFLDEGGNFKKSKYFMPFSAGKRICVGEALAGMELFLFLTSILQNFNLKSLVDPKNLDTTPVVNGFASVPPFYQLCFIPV
Summary of the method: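 CYP2C9 activity was measured with a P450-Glo proluciferin substrate. Enzyme–substrate mix was held with compound for 10 min at room temperature, then NADPH regeneration solution was added for 1 h at 37C. Luciferin product was read as luminescence.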

[8] = target: Cytochrome P450 1A2 (Homo sapiens) (UniProt P05177); assay: Cytochrome P450 Family 1 Subfamily A Member 2 (CYP1A2) small molecule antagonists: luciferase reporter qHTS assay (AID 1671199); further: nearly all actives have a fitted effect of over 50% in size; further: potency means the concentration at half of the fitted maximal effect
Chain of Cytochrome P450 1A2 (Homo sapiens) (P05177 whole entry, looked up): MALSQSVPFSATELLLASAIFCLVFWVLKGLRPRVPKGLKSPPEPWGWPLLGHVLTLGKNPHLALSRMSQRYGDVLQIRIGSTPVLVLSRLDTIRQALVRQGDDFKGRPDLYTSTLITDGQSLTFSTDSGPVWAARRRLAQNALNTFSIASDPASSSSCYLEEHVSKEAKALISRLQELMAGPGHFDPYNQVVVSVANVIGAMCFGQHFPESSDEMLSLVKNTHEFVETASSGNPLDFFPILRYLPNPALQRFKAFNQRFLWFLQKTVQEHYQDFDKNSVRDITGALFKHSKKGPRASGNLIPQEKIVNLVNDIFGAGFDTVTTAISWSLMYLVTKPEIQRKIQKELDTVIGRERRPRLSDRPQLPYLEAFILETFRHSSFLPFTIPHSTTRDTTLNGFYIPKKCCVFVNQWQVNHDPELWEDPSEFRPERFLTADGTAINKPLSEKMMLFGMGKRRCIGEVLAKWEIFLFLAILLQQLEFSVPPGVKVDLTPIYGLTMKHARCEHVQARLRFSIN
Summary of the method: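 Signal from luciferin formed by CYP1A2 from a proluciferin substrate is read as luminescence, expressed in relative luminescence units. Compounds sit with enzyme 10 min, NADPH-driven reaction runs 1 h, all at room temperature.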

[9] = target: Voltage-gated inwardly rectifying potassium channel KCNH2 (Homo sapiens) (UniProt Q12809); assay: Human Ether-a-go-go-Related Gene (hERG) channel small molecule antagonists: fluorescence cell-based qHTS assay (AID 1671200); further: nearly all actives have a fitted effect of over 50% in size; further: potency means the concentration at half of the fitted maximal effect
Chain of Voltage-gated inwardly rectifying potassium channel KCNH2 (Homo sapiens) (Q12809 whole entry, looked up): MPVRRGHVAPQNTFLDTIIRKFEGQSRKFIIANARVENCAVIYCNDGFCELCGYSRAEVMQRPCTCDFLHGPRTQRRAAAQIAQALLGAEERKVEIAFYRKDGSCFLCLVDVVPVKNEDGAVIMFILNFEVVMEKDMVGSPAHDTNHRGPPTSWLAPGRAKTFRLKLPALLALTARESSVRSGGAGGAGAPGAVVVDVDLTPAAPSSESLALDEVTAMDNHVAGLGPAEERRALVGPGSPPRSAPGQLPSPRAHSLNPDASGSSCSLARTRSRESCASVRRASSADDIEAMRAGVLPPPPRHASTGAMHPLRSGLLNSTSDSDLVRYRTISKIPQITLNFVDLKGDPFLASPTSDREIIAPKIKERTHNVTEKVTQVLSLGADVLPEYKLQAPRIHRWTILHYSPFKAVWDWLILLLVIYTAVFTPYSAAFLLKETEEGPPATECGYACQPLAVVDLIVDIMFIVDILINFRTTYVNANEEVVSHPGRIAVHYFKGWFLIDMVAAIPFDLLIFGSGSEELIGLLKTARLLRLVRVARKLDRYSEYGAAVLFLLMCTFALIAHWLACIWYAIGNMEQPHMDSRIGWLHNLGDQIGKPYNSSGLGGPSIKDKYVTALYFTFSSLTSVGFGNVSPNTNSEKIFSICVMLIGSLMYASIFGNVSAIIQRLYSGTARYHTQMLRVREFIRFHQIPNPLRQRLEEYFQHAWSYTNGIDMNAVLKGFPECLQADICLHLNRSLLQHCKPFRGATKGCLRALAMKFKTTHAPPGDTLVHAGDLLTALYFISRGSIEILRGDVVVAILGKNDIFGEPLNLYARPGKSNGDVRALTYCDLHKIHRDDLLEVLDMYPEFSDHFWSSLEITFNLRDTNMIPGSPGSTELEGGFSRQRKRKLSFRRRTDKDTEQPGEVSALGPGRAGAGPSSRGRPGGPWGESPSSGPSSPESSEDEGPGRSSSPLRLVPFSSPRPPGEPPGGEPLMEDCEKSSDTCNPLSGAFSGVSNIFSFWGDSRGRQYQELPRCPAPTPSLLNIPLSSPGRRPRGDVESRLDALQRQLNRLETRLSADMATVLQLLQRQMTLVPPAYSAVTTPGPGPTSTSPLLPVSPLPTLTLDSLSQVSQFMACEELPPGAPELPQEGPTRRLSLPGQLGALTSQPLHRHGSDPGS
Summary of the method: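 Kinetic two-minute fluorescence traces, sampled at 1 s, were collected following thallium stimulus of U2OS cells (1000 per well) that had been cultured overnight at 37 C and loaded with FluxOR II.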

[10] = target: Cytochrome P450 2D6 (Homo sapiens) (UniProt P10635); assay: Cytochrome P450 Family 2 Subfamily D Member 6 (CYP2D6) small molecule antagonists: luciferase reporter qHTS assay (AID 1671196); further: nearly all actives have a fitted effect of over 50% in size; further: potency means the concentration at half of the fitted maximal effect
Chain of Cytochrome P450 2D6 (Homo sapiens) (P10635 whole entry, looked up): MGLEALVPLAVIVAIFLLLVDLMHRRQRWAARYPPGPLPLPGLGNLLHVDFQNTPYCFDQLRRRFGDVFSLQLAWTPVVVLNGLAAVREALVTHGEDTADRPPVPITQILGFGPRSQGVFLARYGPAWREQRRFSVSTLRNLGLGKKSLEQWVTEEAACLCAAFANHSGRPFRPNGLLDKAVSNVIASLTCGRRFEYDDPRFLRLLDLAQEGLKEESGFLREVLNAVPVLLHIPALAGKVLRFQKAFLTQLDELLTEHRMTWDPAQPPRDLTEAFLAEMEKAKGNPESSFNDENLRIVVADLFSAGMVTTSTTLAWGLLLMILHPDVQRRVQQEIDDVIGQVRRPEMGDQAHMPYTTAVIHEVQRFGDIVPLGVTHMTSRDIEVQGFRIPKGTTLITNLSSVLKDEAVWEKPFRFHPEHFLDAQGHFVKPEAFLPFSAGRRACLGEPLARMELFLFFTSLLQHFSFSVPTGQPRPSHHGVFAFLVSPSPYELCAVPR
Summary of the method: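 Inhibition of CYP2D6 was gauged by loss of luminescence, since light produced tracks the luciferin generated from a proluciferin substrate. A 10 min room-temperature preincubation preceded 1 h NADPH-supported turnover.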

[11] = target: Cytochrome P450 3A4 (Homo sapiens) (UniProt P08684); assay: Cytochrome P450 Family 3 Subfamily A Member 4 (CYP3A4) small molecule antagonists: luciferase reporter qHTS assay (AID 1671201); further: nearly all actives have a fitted effect of over 50% in size; further: potency means the concentration at half of the fitted maximal effect
Chain of Cytochrome P450 3A4 (Homo sapiens) (P08684 whole entry, looked up): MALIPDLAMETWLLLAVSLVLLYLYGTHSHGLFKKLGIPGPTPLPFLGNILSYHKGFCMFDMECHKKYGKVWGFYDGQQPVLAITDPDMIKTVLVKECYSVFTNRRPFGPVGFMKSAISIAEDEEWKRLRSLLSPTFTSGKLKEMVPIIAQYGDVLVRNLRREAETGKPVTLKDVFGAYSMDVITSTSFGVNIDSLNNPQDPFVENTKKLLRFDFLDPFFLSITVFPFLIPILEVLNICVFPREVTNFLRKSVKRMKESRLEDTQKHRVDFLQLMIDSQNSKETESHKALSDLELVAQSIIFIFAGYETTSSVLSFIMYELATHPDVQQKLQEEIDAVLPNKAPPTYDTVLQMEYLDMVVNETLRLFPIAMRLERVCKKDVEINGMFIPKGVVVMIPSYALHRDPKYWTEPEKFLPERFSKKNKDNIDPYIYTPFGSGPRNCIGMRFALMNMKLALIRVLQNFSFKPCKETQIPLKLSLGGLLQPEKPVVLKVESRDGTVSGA
Summary of the method: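 Proluciferin-to-luciferin conversion by CYP3A4, NADPH-regenerated, 1 h RT; luminescence read as RLU. Ketoconazole as control.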

[12] = target: Nuclear receptor subfamily 1 group I member 2 (Rattus norvegicus) (UniProt Q9R1A7); assay: Rat pregnane X receptor (rPXR) activation by small molecules, qHTS assay (AID 1346983); details: rPXR luciferase reporter cells, One-Glo luminescence, 24 h; max activation: active compounds read high; further: nearly all actives have a fitted effect of over 20% in size
Chain of Nuclear receptor subfamily 1 group I member 2 (Rattus norvegicus) (Q9R1A7 whole entry, looked up): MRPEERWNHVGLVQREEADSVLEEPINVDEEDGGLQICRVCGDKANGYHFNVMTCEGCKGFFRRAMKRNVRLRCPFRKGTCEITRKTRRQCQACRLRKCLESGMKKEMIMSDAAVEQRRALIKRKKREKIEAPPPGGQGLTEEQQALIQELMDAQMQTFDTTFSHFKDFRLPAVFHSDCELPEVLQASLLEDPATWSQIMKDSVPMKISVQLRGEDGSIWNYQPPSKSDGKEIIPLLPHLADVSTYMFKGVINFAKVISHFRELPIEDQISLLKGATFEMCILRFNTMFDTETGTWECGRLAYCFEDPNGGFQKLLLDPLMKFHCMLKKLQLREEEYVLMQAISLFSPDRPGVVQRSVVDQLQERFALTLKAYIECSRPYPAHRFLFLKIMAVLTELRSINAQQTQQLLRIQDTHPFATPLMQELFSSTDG
Summary of the method: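 Cell-based rPXR luciferase reporter assay, 2,000 cells per well, rested 5hr at 37 C before compound addition in DMSO, then 24 hr at 37 C. One-Glo reagent was added and luminescence read after 30 min at room temperature.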

[13] = Caspase-3/7 induction in CHO-K1 cells by small molecules, qHTS cell viability counter screen (AID 1346979); further: nearly all actives have a fitted effect of over 35% in size; further: potency means the concentration at half of the fitted maximal effect
Summary of the method: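 CellTiter-Fluor viability check, qHTS format: wild-type CHO-K1, 16hr compound treatment, 1hr reagent incubation, fluorescence read.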

[14] = target: Nuclear receptor subfamily 1 group I member 2 (Homo sapiens) (UniProt O75469); assay: CYP3A4 induction through human pregnane X receptor (PXR) by small molecules, qHTS assay (AID 1346984); further: potency means the concentration at half of the fitted maximal effect; nearly all actives have a fitted effect of over 40% in size
Summary of the method: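 DPX-2 reporter cells; 24h cpd, 37C; Luciferin-IPA 3uM final x3h; One-Glo 30 min RT; lumi read.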

[15] = target: Nuclear receptor subfamily 1 group I member 2 (Homo sapiens) (UniProt O75469); assay: Human pregnane X receptor (PXR) activation by small molecules, qHTS assay (AID 1346985); further: potency means the concentration at half of the fitted maximal effect; nearly all actives have a fitted effect of over 40% in size
Summary of the method: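 DPX-2 cells (HepG2 co-transfected with a PXR response element and a CYP3A4-promoter luciferase construct) were seeded at 2,000 per well, rested 5 hr at 37C, then exposed to DMSO-dissolved compounds for 24 hr. Activation was read as luciferase luminescence.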

In the case of `Cc1cccc(N(C)C(=S)Oc2ccc3c(c2)C2CCC3C2)c1` (stereo not given), the Potency [1] is reported as “inactive”, the Potency [2] is reported as “inactive” and the Potency [3] is reported as “inactive”. The Potency [4] was “inactive”, the Potency [5] was 11.9 µM (active) and the Potency [6] was 1.74 µM (active). The Potency [7] was 15.5 µM (active), the Potency [8] was 9.11 µM (active) and the Potency [9] was “inactive”.

In the case of `Cc1ccc2oc(CN(Cc3ccccc3)C(=O)Nc3c(F)cc(F)cc3F)c(-c3ccc(Cl)cc3)c2c1`, the Potency [1] is reported as “inactive”, the Potency [2] is reported as “inactive” and the Potency [3] is reported as “inactive”. The Potency [4] was “inactive”, the Potency [5] was 3.74 µM (active) and the Potency [10] was 0.194 µM (active). For the same compound, the Potency [6] was 10.9 µM (active), the Potency [8] was 54.6 µM (active) and the Potency [11] was 2.44 µM (active).

In the case of `CN(C/C=C/C#CC(C)(C)C)Cc1cccc2ccccc12`, the Potency [1] is reported as “inactive”, the Potency [2] is reported as “inactive” and the Potency [3] is reported as “inactive”. For the same compound, the Potency [4] was “inactive”, the Potency [10] was 0.275 µM (active) and the Potency [6] was 17.4 µM (active). For the same compound, the Potency [7] was 15.5 µM (active).

With `CN(C)c1ccc(C2(c3ccc(N(C)C)cc3)OC(=O)c3cc(N(C)C)ccc32)cc1` the Potency [1] was “inactive”, the Potency [2] was “inactive” and the Potency [3] was “inactive”. The Potency [5] was “inactive”, the Potency [10] was “inactive” and the Potency [6] was 1.41 µM (active). The Potency [7] was 3.16 µM (active), the Potency [8] was “inactive” and the Potency [9] was “inactive”. The Potency [11] was 2 µM (active).

With `O=C(Nc1cccc(Cl)c1)OCC#CCCl` the Potency [1] was 54.5 µM (active), the Potency [2] was “inactive” and the Potency [3] was “inactive”. For the same compound, the Potency [4] was 27.3 µM (active), the Potency [5] was 13.7 µM (active) and the Potency [10] was 39.9 µM (active). For the same compound, the Potency [6] was 8.94 µM (active), the Potency [8] was 1.78 µM (active) and the Potency [11] was 7.1 µM (active).

For `Cc1c(C)c2c(c(C)c1O)CCC(C)(COc1ccc(CC3SC(=O)NC3=O)cc1)O2` (stereo not given), the Potency [1] was “inactive”, the Potency [2] was “inactive” and the Potency [3] was “inactive”. For the same compound, the Potency [4] was “inactive”, the Potency [10] was “inactive” and the Potency [7] was 5.03 µM (active) and 4.9 µM (active). For the same compound, the Potency [8] was “inactive” and the Potency [9] was “inactive”.

With `CO[Si](CCCNc1ccccc1)(OC)OC` the Potency [1] was “inactive”, the Potency [2] was “inactive” and the Potency [3] was “inactive”. The Potency [4] was “inactive”, the Potency [5] was “inactive” and the Potency [10] was “inactive”. The Potency [6] was “inactive”, the Potency [8] was “inactive” and the Potency [9] was “inactive”. The Potency [11] was 25.2 µM (active).

For `CC(C)(C)c1ccc(C(=O)O)cc1`, the Potency [1] was “inactive”, the Potency [2] was “inactive” and the Potency [3] was “inactive”. The Potency [4] was “inactive”, the Potency [10] was “inactive” and the Potency [6] was “inactive”. The Potency [7] was “inactive”, the Potency [8] was “inactive” and the Potency [11] was “inactive”.

Compound `CN1CCN(CCC(=O)N2c3ccccc3Sc3ccc(C(F)(F)F)cc32)CC1` has a max activation [12] of -0.926%.

With `CC1=C(C(=O)OC(C)C)C(c2cccc([N+](=O)[O-])c2)C(C(=O)OC2CN(C(c3ccccc3)c3ccccc3)C2)=C(N)N1` (stereo not given) the max activation [12] was -6.42%.

In the case of `O=C1C=CC(=O)N1`, the Potency [2] is reported as “inactive”, the Potency [13] is reported as 5.59 µM (active) and the Potency [3] is reported as “inactive”. The Potency [5] was “inactive”, the Potency [10] was “inactive” and the Potency [8] was 32.6 µM (active). The Potency [11] was “inactive”.

With `CC(C)n1nc(-c2cc3cc(O)ccc3[nH]2)c2c(N)ncnc21` the Potency [2] was 29.8 µM (active), the Potency [13] was 1.06 µM (active) and the Potency [5] was 3.76 µM (active). The Potency [10] was 30.9 µM (active), the Potency [6] was 0.49 µM (active) and the Potency [7] was 2.45 µM (active). For the same compound, the Potency [9] was “inactive”.

For `O=C(Nc1ccc(Oc2ccc(Cl)cc2)c(Cl)c1)c1cc(I)cc(I)c1O`, the Potency [2] was “inactive”, the Potency [13] was “inactive” and the Potency [3] was “inactive”. The Potency [5] was 26.6 µM (active), the max activation [12] was -12.9% and the Potency [14] was 22.4 µM (active). The Potency [15] was 22.4 µM (active), the Potency [10] was “inactive” and the Potency [6] was “inactive”. For the same compound, the Potency [7] was 38.9 µM (active), the Potency [8] was “inactive” and the Potency [11] was “inactive”.

In the case of `N#CSc1ccc(N)c([N+](=O)[O-])c1`, the Potency [1] is reported as 30.8 µM (active), the Potency [3] is reported as “inactive” and the Potency [4] is reported as 54.8 µM (active). The Potency [5] was 12.3 µM (active), the Potency [8] was 1.6 µM (active) and the Potency [9] was “inactive”.

For `CN(C)[C@@H]1C(=O)C(C(N)=O)=C(O)[C@@]2(O)C(=O)C3=C(O)c4c(O)cccc4C[C@H]3C[C@@H]12`, the Potency [1] was “inactive”, the Potency [3] was “inactive” and the Potency [4] was “inactive”. The Potency [5] was “inactive”, the Potency [10] was “inactive” and the Potency [6] was “inactive”. For the same compound, the Potency [7] was “inactive”, the Potency [8] was “inactive” and the Potency [9] was “inactive”. For the same compound, the Potency [11] was “inactive”.

For `CCCCCCCCCCCCCCCS(=O)(=O)Oc1ccccc1`, the Potency [1] was “inactive”, the Potency [3] was “inactive” and the Potency [4] was “inactive”. The Potency [5] was “inactive”, the Potency [10] was “inactive” and the Potency [6] was 4.36 µM (active). The Potency [7] was 1.23 µM (active), the Potency [9] was “inactive” and the Potency [11] was “inactive”.

With `NNc1nc(-c2ccc(N)cc2)cs1` the Potency [2] was “inactive”, the Potency [13] was 48.6 µM (active) and the Potency [3] was “inactive”. The Potency [10] was 71 µM (active), the Potency [6] was 79.6 µM (active) and the Potency [8] was 35.6 µM (active). The Potency [9] was “inactive” and the Potency [11] was 14.2 µM (active).

In the case of `CCCCC(CC)COC(=O)c1ccccc1C(=O)O` (stereo not given), the Potency [1] is reported as “inactive”, the Potency [3] is reported as “inactive” and the Potency [5] is reported as 35 µM (active). The Potency [6] was 40.6 µM (active), the Potency [7] was 5.91 µM (active) and the Potency [8] was 54.2 µM (active). For the same compound, the Potency [9] was “inactive” and the Potency [11] was “inactive”.

For `COc1cccc(N)c1`, the Potency [2] was “inactive”, the Potency [13] was 24.5 µM (active) and the Potency [3] was “inactive”. The Potency [9] was “inactive”.

In the case of `CNC(=O)c1ccccc1`, the Potency [1] is reported as “inactive”, the Potency [3] is reported as “inactive” and the Potency [4] is reported as “inactive”. For the same compound, the Potency [5] was “inactive”, the Potency [6] was “inactive” and the Potency [7] was “inactive”. For the same compound, the Potency [9] was “inactive” and the Potency [11] was “inactive”.

With `CCc1oc2ccccc2c1C(=O)c1cc(Br)c(O)c(Br)c1` the Potency [2] was “inactive”, the Potency [13] was “inactive” and the Potency [3] was “inactive”. The Potency [4] was “inactive”, the Potency [10] was “inactive” and the Potency [6] was “inactive”. For the same compound, the Potency [9] was 10.7 µM (active) and the Potency [11] was “inactive”.
